Records with an inconclusive call do not appear. Entries that show only a call come without a potency. The source holds several records for some structures; these can differ, active in one and inactive in another. The source made the active and inactive calls. Unless noted, calls follow the shape of the dose curve; as a rule, active = well fitted curve in the direction sought with a large enough effect in the repeat runs; inconclusive = weak or mixed curves; inactive = no such curve, though single readings can be large; an effect the other way counts as inactive or inconclusive.
How the values were obtained:
[1] = A CellTox Green Cytotoxicity Assay to monitor cytotoxicity in HepG2 cells - 8 hour (AID 1224890); also: nearly all actives have a fitted effect of over 45% in size
Method in brief: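 Read-out is fluorescence of a cyanine dye excluded from live cells that stains DNA of dead HepG2 cells, with signal proportional to cytotoxicity. Plates were read at 0, 8, 16, 24, 32 and 40 h after compound addition.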

[2] = qHTS assay to identify small molecule antagonists of the estrogen receptor alpha (ER-alpha) signaling pathway using the BG1 cell line in the presence of 0.1 nM 17-beta-estradiol - cell viability counter screen (AID 1259241); also: nearly all actives have a fitted effect of over 40% in size
Method in brief: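 Live-cell protease activity (CellTiter-Fluor fluorescence, 30 min) was read in the same wells after VM7Luc4E2 cells had been exposed to compounds with 0.1 nM 17beta-estradiol for 22 hr at 37C.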

[3] = biological target: Estrogen receptor (Homo sapiens) (UniProt P03372); assay: qHTS assay to identify small molecule antagonists of the estrogen receptor alpha (ER-alpha) signaling pathway using the BG1 cell line in the presence of 0.1 nM 17-beta-estradiol (AID 1259244); also: nearly all actives have a fitted effect of over 50% in size
Method in brief: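 Cells: VM7Luc4E2, endogenous ER-alpha, 4x ERE-luc stable. Pre-culture 5 d, phenol red-free, charcoal-stripped FBS. Plated 24 h, compound + E2 0.1 nM final, 22 h 37C/5% CO2. Readout ONE-Glo luminescence.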

[4] = qHTS assay to identify small molecule phospholipidosis (PLD) inducers (AID 1259344; active = well fitted curve in the direction sought with a large enough effect; an effect the other way counts as inactive or inconclusive)
Method in brief: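 Fluorescent phospholipid staining (LipidTOX Red) measured by automated microscopy in fixed HepG2 cells after 24 h treatment; nuclei counterstained with Hoechst 33342; amiodarone as reference inducer.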

[5] = qHTS assay to identify small molecule HDAC inhibitors (AID 1259364); also: top concentration of the series differs between compounds; nearly all actives have a fitted effect of over 45% in size
Method in brief: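 Luminescence from a cell-permeant luminogenic class I/II HDAC substrate reports endogenous deacetylase activity in intact HCT-116 cells treated with compounds for 2 h.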

[6] = qHTS assay to identify small molecule HDAC inhibitors - cell viability counter screen (AID 1259365); also: series mostly up to about 92 µM; nearly all actives have a fitted effect of over 50% in size
Method in brief: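 HCT-116 (wild type), 1,500 cells/well, overnight 37C/5% CO2; compound in DMSO 2hr; CellTiter-Glo 30min RT; luminescence read.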

[7] = qHTS assay to identify small molecule agonists of the sonic hedgehog signaling (Shh) pathway (AID 1259368; calls by dose curve;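 also: NIH/3T3-derived 3T3Gli1-Luc cells carrying a stable Gli1-driven firefly luciferase reporter; series mostly up to about 92 µM; nearly all actives have a fitted effect of over 15% in size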)
Method in brief: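 3T3Gli1-Luc (NIH/3T3 clone, stable Gli1-Luc); 4 hr pre-incubation, then cpd in DMSO 24 hr, 37 C/5% CO2; luciferase reagent 30 min RT; luminescence.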

[8] = qHTS assay to identify small molecule antagonists of the sonic hedgehog signaling (Shh) pathway (AID 1259369; calls by dose curve; also: nearly all actives have a fitted effect of over 45% in size; also: potency is read from the fitted curve at half-maximal effect)
Method in brief: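 3T3Gli1-Luc, conditioned-medium-stimulated, 24hr cpd, 37C/5% CO2; Gli1-driven firefly Luc luminescence after 30min RT with luciferase reagent. Cells plated 4hr before cpd.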

[9] = biological target: Estrogen receptor beta (Homo sapiens) (UniProt Q92731); assay: qHTS assay to identify small molecule agonists of the estrogen receptor beta (ER-beta) signaling pathway (AID 1259377; active = well fitted activation curve with a large enough effect in the signal ratio in the repeat runs, not every such curve was filed as active; the % refers to the signal ratio)
Method in brief: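 Beta-lactamase reporter readout: fluorescence of LiveBLAzer B/G FRET substrate after 2 h at room temperature, following 16 h compound treatment of ER-beta-UAS-bla HEK293T cells at 37C in 2% charcoal-stripped FBS medium.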

[10] = biological target: Estrogen receptor beta (Homo sapiens) (UniProt Q92731); assay: qHTS assay to identify small molecule antagonists of the estrogen receptor beta (ER-beta) signaling pathway (AID 1259378; active = well fitted inhibition curve with a large enough effect in the signal ratio in the repeat runs, not every such curve was filed as active; the % refers to the signal ratio)
Method in brief: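 Antagonist mode: compounds added to beta-lactamase reporter HEK293T ER-beta-UAS cells stimulated with E2 (1nM final), 16 hr at 37C. LiveBLAzer B/G FRET substrate, 2 hours room temperature, fluorescence read-out.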

[11] = qHTS assay to identify small molecule agonists of the androgen receptor (AR) signaling pathway in the presence of an antagonist - cell viability counter screen (AID 1259379);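 also: MDA-kb2 human breast cancer cells carrying an MMTV luciferase reporter; series mostly up to about 92 µM; nearly all actives have a fitted effect of over 25% in size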
Method in brief: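 Cells: MDA-kb2 (MMTV-luc, AR and GR elements), 3,000/well, 5 hr settle. Added: nilutamide 3.0uM final, then compounds (15 conc.). Incubation: 16 hr, 37C, no CO2. Read-out: CellTiter-Fluor, 1 hr, fluorescence.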

[12] = qHTS assay to identify small molecule agonists of the estrogen receptor beta (ER-beta) signaling pathway - cell viability counter screen (AID 1259380); also: nearly all actives have a fitted effect of over 30% in size
Method in brief: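 HEK293T ER-beta-UAS-bla; 2% CS-FBS; 6 hr pre-plate, 16 hr cpd at 37C/5% CO2; LiveBLAzer read first, then CellTiter-Glo 30 min RT, luminescence.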

[13] = biological target: Androgen receptor (Homo sapiens) (UniProt P10275); assay: qHTS assay to identify small molecule agonists of the androgen receptor (AR) signaling pathway in the presence of an antagonist (AID 1259381; calls by dose curve; also: nearly all actives have a fitted effect of over 15% in size; also: potency is read from the fitted curve at half-maximal effect)
Method in brief: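 MDA-kb2 cells, 3,000/well, rested 5hr at 37C/0% CO2 → nilutamide 3.0uM final or buffer → compounds, 15 conc. → 16hr at 37C → ONE-Glo, 30min RT → luminescence.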

[14] = qHTS assay to identify small molecule antagonists of the estrogen receptor beta (ER-beta) signaling pathway - cell viability counter screen (AID 1259382);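 also: HEK293T cells carrying ER-beta-UAS-bla reporter stimulated with estradiol; series mostly up to about 92 µM; nearly all actives have a fitted effect of over 55% in size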
Method in brief: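 Cells: ER-beta-UAS-bla HEK293T, 2,000/well, 2% CS-FBS, 6 hr settle. Cpd + E2 (1nM final), 16 hr, 37C/5% CO2. Bla FRET substrate 2 hr RT, then CellTiter-Glo 30 min RT, luminescence.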

[15] = biological target: Estrogen receptor (Homo sapiens) (UniProt P03372); assay: qHTS assay to identify small molecule agonists of the estrogen receptor alpha (ER-alpha) signaling pathway in the presence of an antagonist (AID 1259383; calls by dose curve; also: top concentration of the series differs between compounds; nearly all actives have a fitted effect of over 15% in size)
Method in brief: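 VM7Luc4E2, endog. ER-alpha + 4×ERE-luc; charcoal-stripped FBS, phenol red-free, 5 d; 24hr plating; +10.0nM ICI-182,780 (final); cpds 15 conc, 22hr, 37C/5% CO2; ONE-Glo luminescence.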

[16] = biological target: Androgen receptor (Homo sapiens) (UniProt P10275); assay: qHTS assay to identify small molecule antagonists of the androgen receptor (AR) signaling pathway using the MDA cell line in the presence of 0.5 nM R1881 (AID 1259243); also: nearly all actives have a fitted effect of over 50% in size
Method in brief: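 Luciferase luminescence is the read-out: compounds are tested for suppressing 0.5 nM R1881-driven MMTV reporter activity in MDA-kb2 cells after 16 hr at 37C.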

[17] = qHTS assay to identify small molecule agonists of the sonic hedgehog signaling (Shh) pathway - cell viability counter screen (AID 1259366); also: nearly all actives have a fitted effect of over 50% in size
Method in brief: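 CellTiter-Fluor fluorescence read-out, 1 hr at 37C, added after 23hr compound exposure. Cells: 3T3 Gli1-Luc, an NIH/3T3 clone with stably integrated Gli1-Luc reporter, plated 4hr before compound.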

[18] = qHTS assay to identify small molecule antagonists of the sonic hedgehog signaling (Shh) pathway - cell viability counter screen (AID 1259367); also: nearly all actives have a fitted effect of over 55% in size
Method in brief: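 Using CellTiter-Fluor, viability of Gli1-Luc reporter 3T3 cells is read by fluorescence in the wells used for the Shh luciferase assay. Treatment lasts 23 hr with conditioned medium, then reagent 1 hr at 37C.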

[19] = qHTS assay to identify small molecule agonists or antagonists of the thyroid stimulating hormone receptor (TSHR) signaling pathway - wild type cell line counter screen (AID 1259384; calls by dose curve)
Method in brief: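 Counter screen in untransfected Hek293: compounds (15-point titration, triplicate) plus phosphodiesterase inhibitor Ro20-1724 added after 18 h plating; 30 min RT. Intracellular cAMP via competitive d2/cryptate immunoassay, 1 h incubation.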

[20] = qHTS assay to identify small molecule antagonists of the androgen receptor (AR) signaling pathway using the MDA cell line in the presence of 0.5 nM R1881 - cell viability counter screen (AID 1259242); also: nearly all actives have a fitted effect of over 45% in size
Method in brief: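 Counter screen for cytotoxicity run in the same wells as the AR antagonist reporter screen: MDA-kb2 cells were treated 16 hr with test compounds and 0.5 nM R1881, then live-cell protease activity was measured by fluorescence.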

Chain of Estrogen receptor (Homo sapiens) (P03372 whole entry, looked up): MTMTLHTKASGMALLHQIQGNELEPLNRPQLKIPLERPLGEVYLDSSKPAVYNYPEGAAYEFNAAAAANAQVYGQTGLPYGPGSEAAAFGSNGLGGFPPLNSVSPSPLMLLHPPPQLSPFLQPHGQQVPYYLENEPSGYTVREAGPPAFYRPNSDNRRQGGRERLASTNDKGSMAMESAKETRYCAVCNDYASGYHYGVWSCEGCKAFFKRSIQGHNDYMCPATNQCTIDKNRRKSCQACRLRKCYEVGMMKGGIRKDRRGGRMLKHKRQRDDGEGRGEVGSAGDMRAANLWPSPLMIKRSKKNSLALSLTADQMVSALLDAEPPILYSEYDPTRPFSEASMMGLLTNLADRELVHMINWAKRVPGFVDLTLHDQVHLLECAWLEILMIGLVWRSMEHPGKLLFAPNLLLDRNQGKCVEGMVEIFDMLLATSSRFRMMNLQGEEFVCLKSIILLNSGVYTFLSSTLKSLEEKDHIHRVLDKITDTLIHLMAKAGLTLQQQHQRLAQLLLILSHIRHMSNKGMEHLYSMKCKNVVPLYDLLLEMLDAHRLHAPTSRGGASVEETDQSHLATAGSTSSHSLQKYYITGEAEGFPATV
Chain of Androgen receptor (Homo sapiens) (P10275 whole entry, looked up): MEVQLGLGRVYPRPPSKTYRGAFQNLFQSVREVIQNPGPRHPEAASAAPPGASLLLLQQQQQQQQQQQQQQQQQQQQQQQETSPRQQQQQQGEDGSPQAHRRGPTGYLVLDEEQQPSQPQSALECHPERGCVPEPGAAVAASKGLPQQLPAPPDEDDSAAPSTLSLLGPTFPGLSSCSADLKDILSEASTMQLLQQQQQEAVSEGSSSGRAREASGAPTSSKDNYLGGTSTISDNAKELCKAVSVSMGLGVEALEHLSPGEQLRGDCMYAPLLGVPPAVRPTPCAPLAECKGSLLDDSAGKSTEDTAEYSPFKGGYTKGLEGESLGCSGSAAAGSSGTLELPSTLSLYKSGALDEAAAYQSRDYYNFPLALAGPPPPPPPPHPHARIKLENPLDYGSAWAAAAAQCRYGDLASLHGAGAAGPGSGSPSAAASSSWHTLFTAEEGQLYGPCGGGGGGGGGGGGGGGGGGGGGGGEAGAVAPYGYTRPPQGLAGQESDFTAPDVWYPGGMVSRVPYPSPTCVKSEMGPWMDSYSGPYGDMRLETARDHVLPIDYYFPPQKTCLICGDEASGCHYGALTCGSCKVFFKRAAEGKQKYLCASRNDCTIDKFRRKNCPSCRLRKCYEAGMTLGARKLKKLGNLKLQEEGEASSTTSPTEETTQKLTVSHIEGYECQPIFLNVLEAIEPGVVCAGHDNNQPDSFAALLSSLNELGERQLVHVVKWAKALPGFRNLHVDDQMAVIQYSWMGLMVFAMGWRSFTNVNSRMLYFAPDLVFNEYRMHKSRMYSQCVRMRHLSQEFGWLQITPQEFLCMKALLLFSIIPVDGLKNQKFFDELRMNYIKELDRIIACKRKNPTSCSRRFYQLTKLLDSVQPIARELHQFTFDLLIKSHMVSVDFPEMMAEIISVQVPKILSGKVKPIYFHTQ
Chain of Estrogen receptor beta (Homo sapiens) (Q92731 whole entry, looked up): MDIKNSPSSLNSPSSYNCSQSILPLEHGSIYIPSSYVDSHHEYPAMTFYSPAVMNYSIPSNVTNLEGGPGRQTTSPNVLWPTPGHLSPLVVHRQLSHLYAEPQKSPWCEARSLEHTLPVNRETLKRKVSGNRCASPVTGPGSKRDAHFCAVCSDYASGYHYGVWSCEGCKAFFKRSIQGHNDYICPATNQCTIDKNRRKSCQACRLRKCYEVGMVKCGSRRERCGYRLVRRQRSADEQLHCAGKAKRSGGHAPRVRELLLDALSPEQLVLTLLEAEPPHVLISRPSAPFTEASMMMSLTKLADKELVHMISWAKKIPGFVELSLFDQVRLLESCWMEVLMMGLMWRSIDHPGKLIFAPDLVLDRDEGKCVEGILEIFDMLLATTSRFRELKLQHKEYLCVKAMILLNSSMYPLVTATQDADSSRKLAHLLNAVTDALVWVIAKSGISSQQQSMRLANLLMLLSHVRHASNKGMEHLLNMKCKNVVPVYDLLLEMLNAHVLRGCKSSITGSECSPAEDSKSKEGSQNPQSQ

Structure (SMILES) | Potency [1] | outcome [2] | Potency [3] | Potency [4] | Potency [5] | outcome [6] | outcome [7] | Potency [8] | Potency [9] | outcome [10] | Potency [11] | Potency [12] | Potency [13] | Potency [14] | Potency [15] | Potency [16] | Potency [17] | Potency [18] | outcome [19] | Potency [20]
C[C@H](CN1CCOCC1)C(C(=O)N1CCCC1)(c1ccccc1)c1ccccc1 | inactive | inactive | inactive | inactive | inactive | inactive | inactive | inactive | inactive | inactive | inactive | inactive | inactive | inactive | inactive | – | – | – | – | –
CCSC(=O)Cl | inactive | inactive | inactive | – | inactive | inactive | – | – | inactive | inactive | inactive | – | inactive | inactive | inactive | inactive | inactive | inactive | inactive | –
CC(Cc1ccccc1)NCCn1cnc2c1c(=O)n(C)c(=O)n2C (centres undefined) | inactive | inactive | – | inactive | inactive | inactive | inactive | inactive | inactive | inactive | inactive | inactive | – | inactive | inactive | – | – | – | – | –
CCOC(=O)CC(SP(=S)(OC)OC)C(=O)OCC (centres undefined) | inactive | – | inactive | inactive | inactive | inactive | inactive | inactive | – | – | inactive | inactive | 27.3 µM (active) and inactive | inactive | inactive | inactive | inactive | inactive | inactive | inactive
CC(Cl)(Cl)Cl | inactive | inactive | – | – | inactive | inactive | inactive | inactive | – | – | inactive | inactive | – | inactive | – | – | inactive | inactive | inactive | –
CCC(CC)(CNC(=O)CCCO)c1cccc(OC)c1 | inactive | – | inactive | – | inactive | inactive | inactive | inactive | inactive | inactive | inactive | inactive | inactive | inactive | inactive | inactive | – | inactive | inactive | inactive
COc1ccc(C=O)cc1O | inactive | inactive | inactive | – | inactive | inactive | inactive | inactive | inactive | inactive | inactive | inactive | inactive | inactive | inactive | inactive | inactive | inactive | – | –
C[N+]1(C)CCCCC1 | inactive | inactive | – | – | inactive | inactive | inactive | – | inactive | inactive | inactive | inactive | inactive | inactive | – | inactive | inactive | inactive | inactive | –
CCc1ccc(C2CCNCC2)cc1 | inactive | – | inactive | – | inactive | inactive | inactive | – | inactive | inactive | inactive | inactive | inactive | inactive | inactive | inactive | inactive | inactive | inactive | inactive
CCN(CCO)CCO | inactive | inactive | inactive | – | inactive | inactive | inactive | inactive | inactive | inactive | inactive | inactive | – | inactive | inactive | – | inactive | inactive | inactive | –
NC(=O)CS(=O)C(c1ccccc1)c1ccccc1 (centres undefined) | inactive | inactive | inactive | inactive | inactive | inactive | inactive | inactive | inactive | inactive | inactive | – | – | inactive | inactive | – | inactive | inactive | inactive | –
ClCC1CO1 (centres undefined) | inactive | inactive | inactive | inactive | inactive | inactive | inactive | inactive | – | – | inactive | inactive | – | inactive | inactive | – | – | inactive | inactive | –
ClCCN1CCCC1 | inactive | inactive | inactive | – | inactive | inactive | inactive | – | inactive | inactive | inactive | inactive | – | inactive | inactive | – | inactive | inactive | inactive | –
O=C/C=C/c1ccco1 | inactive | inactive | inactive | – | inactive | inactive | inactive | inactive | inactive | inactive | inactive | inactive | inactive | inactive | inactive | inactive | – | inactive | – | –
CN(C)CCN(C)C | inactive | inactive | inactive | – | inactive | inactive | inactive | inactive | – | inactive | inactive | inactive | – | inactive | inactive | – | inactive | inactive | inactive | –
CCC1(c2ccccc2)CCC(=O)NC1=O (centres undefined) | inactive | – | – | inactive | inactive | inactive | inactive | – | inactive | inactive | inactive | inactive | inactive | inactive | inactive | inactive | inactive | inactive | inactive | inactive
C(COCC1CO1)OCC1CO1 (centres undefined) | inactive | inactive | – | – | inactive | inactive | inactive | 34.4 µM (active) | – | – | inactive | inactive | – | inactive | inactive | – | – | – | inactive | inactive
